# Reference: article PMC11006913
# Numbering of substitutions follows the chain as printed.
# Columns and labels:
# Experiment in all cases: PBM; 200 nM protein, PBS
# Conditions in all cases: dsDNA, one strand shown
# NKX2-4 [1] = target: T1, NKX2-4 (Homo sapiens, UniProt Q9H2Z4 175-261, P217L)
# T1 sequence: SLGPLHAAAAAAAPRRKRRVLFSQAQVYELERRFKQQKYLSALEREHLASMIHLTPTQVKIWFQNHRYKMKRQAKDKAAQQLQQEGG
# NKX2-4 [2] = target: T2, NKX2-4 (Homo sapiens, UniProt Q9H2Z4 175-261, T231S)
# T2 sequence: T1 sequence with L43P, T57S
# NKX2-4 [3] = target: T3, NKX2-4 (Homo sapiens, UniProt Q9H2Z4 175-261)
# T3 sequence: T1 sequence with L43P
# NKX2-4 [4] = target: T4, NKX2-4 (Homo sapiens, UniProt Q9H2Z4 175-261, R246Q)
# T4 sequence: T1 sequence with L43P, R72Q
# NKX3-2 [5] = target: NKX3-2 (Homo sapiens, UniProt P78367 192-278, P234S)
# Sequence of NKX3-2 (Homo sapiens, UniProt P78367 192-278, P234S) (P78367 192-278 P234S): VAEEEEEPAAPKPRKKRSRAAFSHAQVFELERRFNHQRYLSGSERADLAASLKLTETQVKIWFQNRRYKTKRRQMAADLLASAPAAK
# NKX3-2 [6] = target: NKX3-2 (Homo sapiens, UniProt P78367 192-278)
# Sequence of NKX3-2 (Homo sapiens, UniProt P78367 192-278) (P78367 192-278): as the sequence (P78367 192-278 P234S) above, with S43P counted along it
# NKX2-6 [7] = target: T5, NKX2-6 (Homo sapiens, UniProt A6NCS4 118-204, F151L)
# T5 sequence: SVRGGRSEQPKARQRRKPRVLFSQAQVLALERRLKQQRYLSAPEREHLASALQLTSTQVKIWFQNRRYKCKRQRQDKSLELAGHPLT
# NKX2-6 [8] = target: T6, NKX2-6 (Homo sapiens, UniProt A6NCS4 118-204, R150C)
# T6 sequence: T5 sequence with R33C, L34F
# VENTX [9] = target: T7, VENTX (Homo sapiens, UniProt O95231 78-163, R121Q)
# T7 sequence: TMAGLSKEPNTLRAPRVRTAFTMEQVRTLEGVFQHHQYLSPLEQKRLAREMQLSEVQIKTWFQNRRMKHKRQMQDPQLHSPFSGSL
# SIX6 [10] = target: T8, SIX6 (Homo sapiens, UniProt O95475 114-200, L167I)
# T8 sequence: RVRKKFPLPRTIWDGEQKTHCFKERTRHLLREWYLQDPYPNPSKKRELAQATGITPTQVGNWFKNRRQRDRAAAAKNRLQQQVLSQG
# HOXC9 [11] = target: HOXC9 (Homo sapiens, UniProt P31274 178-260, K195R)
# Sequence of HOXC9 (Homo sapiens, UniProt P31274 178-260, K195R) (P31274 178-260 K195R): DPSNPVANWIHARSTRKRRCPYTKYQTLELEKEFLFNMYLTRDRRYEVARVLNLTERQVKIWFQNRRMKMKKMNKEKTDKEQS
# VENTX [12] = target: T9, VENTX (Homo sapiens, UniProt O95231 78-163)
# T9 sequence: T7 sequence with Q44R
# SIX6 [13] = target: T10, SIX6 (Homo sapiens, UniProt O95475 114-200, L143V)
# T10 sequence: T8 sequence with L30V, I54L
# HOXC10 [14] = target: HOXC10 (Homo sapiens, UniProt Q9NYD6 254-340)
# Sequence of HOXC10 (Homo sapiens, UniProt Q9NYD6 254-340) (Q9NYD6 254-340): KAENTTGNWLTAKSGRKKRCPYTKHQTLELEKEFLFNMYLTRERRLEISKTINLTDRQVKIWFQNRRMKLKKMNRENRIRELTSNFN
# SIX6 [15] = target: T11, SIX6 (Homo sapiens, UniProt O95475 114-200, H141N)
# T11 sequence: T8 sequence with H28N, I54L
# SIX6 [16] = target: T12, SIX6 (Homo sapiens, UniProt O95475 114-200, T165P)
# T12 sequence: T8 sequence with T52P, I54L
# VENTX [17] = target: T13, VENTX (Homo sapiens, UniProt O95231 78-163, Y115F)
# T13 sequence: T7 sequence with Y38F, Q44R
# SIX6 [18] = target: T14, SIX6 (Homo sapiens, UniProt O95475 114-200, L167M)
# T14 sequence: T8 sequence with I54M
# SIX6 [19] = target: T15, SIX6 (Homo sapiens, UniProt O95475 114-200, L143M)
# T15 sequence: T8 sequence with L30M, I54L
# SIX6 [20] = target: T16, SIX6 (Homo sapiens, UniProt O95475 114-200, L143I)
# T16 sequence: T8 sequence with L30I, I54L
# SIX6 [21] = target: T17, SIX6 (Homo sapiens, UniProt O95475 114-200, T165G)
# T17 sequence: T8 sequence with T52G, I54L
# SIX6 [22] = target: T18, SIX6 (Homo sapiens, UniProt O95475 114-200, T139Q)
# T18 sequence: T8 sequence with T26Q, I54L
# HOXC9 [23] = target: HOXC9 (Homo sapiens, UniProt P31274 178-260)
# Sequence of HOXC9 (Homo sapiens, UniProt P31274 178-260) (P31274 178-260): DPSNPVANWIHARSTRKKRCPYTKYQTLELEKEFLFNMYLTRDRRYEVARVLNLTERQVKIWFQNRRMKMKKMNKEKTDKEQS
# SIX6 [24] = target: T19, SIX6 (Homo sapiens, UniProt O95475 114-200, T165A)
# T19 sequence: T8 sequence with T52A, I54L
# HOXC9 [25] = target: HOXC9 (Homo sapiens, UniProt P31274 178-260, R193K)
# Sequence of HOXC9 (Homo sapiens, UniProt P31274 178-260, R193K) (P31274 178-260 R193K): as the sequence (P31274 178-260) above, with R16K counted along it
# HOXC10 [26] = target: HOXC10 (Homo sapiens, UniProt Q9NYD6 254-340, K271E)
# Sequence of HOXC10 (Homo sapiens, UniProt Q9NYD6 254-340, K271E) (Q9NYD6 254-340 K271E): as the sequence (Q9NYD6 254-340) above, with K18E counted along it
# SIX6 [27] = target: T20, SIX6 (Homo sapiens, UniProt O95475 114-200, L167V)
# T20 sequence: T8 sequence with I54V
# PROP1 [28] = target: PROP1 (Homo sapiens, UniProt O75360 56-141)
# Sequence of PROP1 (Homo sapiens, UniProt O75360 56-141) (O75360 56-141): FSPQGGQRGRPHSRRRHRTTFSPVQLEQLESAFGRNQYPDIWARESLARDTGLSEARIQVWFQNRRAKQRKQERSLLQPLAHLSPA
# SIX6 [29] = target: T21, SIX6 (Homo sapiens, UniProt O95475 114-200)
# T21 sequence: T8 sequence with I54L
# PROP1 [30] = target: PROP1 (Homo sapiens, UniProt O75360 56-141, R99H)
# Sequence of PROP1 (Homo sapiens, UniProt O75360 56-141, R99H) (O75360 56-141 R99H): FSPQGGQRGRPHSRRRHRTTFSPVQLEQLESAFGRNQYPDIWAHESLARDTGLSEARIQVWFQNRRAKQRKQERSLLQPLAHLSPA
# SIX6 [31] = target: T22, SIX6 (Homo sapiens, UniProt O95475 114-200, T165I)
# T22 sequence: T8 sequence with T52I, I54L
# HOXC9 [32] = target: HOXC9 (Homo sapiens, UniProt P31274 178-260, R222W)
# Sequence of HOXC9 (Homo sapiens, UniProt P31274 178-260, R222W) (P31274 178-260 R222W): as the sequence (P31274 178-260) above, with R45W counted along it
# PROP1 [33] = target: PROP1 (Homo sapiens, UniProt O75360 56-141, F88S)
# Sequence of PROP1 (Homo sapiens, UniProt O75360 56-141, F88S) (O75360 56-141 F88S): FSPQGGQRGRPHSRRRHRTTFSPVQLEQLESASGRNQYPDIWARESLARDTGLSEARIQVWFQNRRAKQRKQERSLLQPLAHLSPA
sequence,measurement,setting,value
ACCACTCA,binding signal,NKX2-4 [1],"12.4 upbm affinity estimate (log intensity, higher = more binding, comparable within an allelic series)"
same,binding signal,NKX2-4 [2],"12.8 upbm affinity estimate (log intensity, higher = more binding, comparable within an allelic series)"
same,binding signal,NKX2-4 [3],"12.3 upbm affinity estimate (log intensity, higher = more binding, comparable within an allelic series)"
same,binding signal,NKX2-4 [4],"12.8 upbm affinity estimate (log intensity, higher = more binding, comparable within an allelic series)"
same,binding signal,NKX3-2 [5],"12.5 upbm affinity estimate (log intensity, higher = more binding, comparable within an allelic series)"
same,binding signal,NKX3-2 [6],"12.6 upbm affinity estimate (log intensity, higher = more binding, comparable within an allelic series)"
CACTCTTA,binding signal,NKX2-4 [1],"12.3 upbm affinity estimate (log intensity, higher = more binding, comparable within an allelic series)"
same,binding signal,NKX2-4 [2],"12.7 upbm affinity estimate (log intensity, higher = more binding, comparable within an allelic series)"
same,binding signal,NKX2-4 [3],"12.3 upbm affinity estimate (log intensity, higher = more binding, comparable within an allelic series)"
same,binding signal,NKX2-4 [4],"12.8 upbm affinity estimate (log intensity, higher = more binding, comparable within an allelic series)"
same,binding signal,NKX3-2 [5],"12.5 upbm affinity estimate (log intensity, higher = more binding, comparable within an allelic series)"
same,binding signal,NKX3-2 [6],"12.6 upbm affinity estimate (log intensity, higher = more binding, comparable within an allelic series)"
ACACTCAA,binding signal,NKX2-4 [1],"12.5 upbm affinity estimate (log intensity, higher = more binding, comparable within an allelic series)"
same,binding signal,NKX2-4 [2],"12.8 upbm affinity estimate (log intensity, higher = more binding, comparable within an allelic series)"
same,binding signal,NKX2-4 [3],"12.3 upbm affinity estimate (log intensity, higher = more binding, comparable within an allelic series)"
same,binding signal,NKX2-4 [4],"12.8 upbm affinity estimate (log intensity, higher = more binding, comparable within an allelic series)"
same,binding signal,NKX2-6 [7],"10.6 upbm affinity estimate (log intensity, higher = more binding, comparable within an allelic series)"
ACAAGTAC,binding signal,NKX2-4 [1],"12.5 upbm affinity estimate (log intensity, higher = more binding, comparable within an allelic series)"
same,binding signal,NKX2-4 [2],"12.9 upbm affinity estimate (log intensity, higher = more binding, comparable within an allelic series)"
same,binding signal,NKX2-6 [8],"11.6 upbm affinity estimate (log intensity, higher = more binding, comparable within an allelic series)"
same,binding signal,NKX2-4 [4],"12.9 upbm affinity estimate (log intensity, higher = more binding, comparable within an allelic series)"
TGCCCCCA,binding signal,NKX2-4 [1],"9.77 upbm affinity estimate (log intensity, higher = more binding, comparable within an allelic series)"
same,binding signal,NKX2-4 [2],"9.8 upbm affinity estimate (log intensity, higher = more binding, comparable within an allelic series)"
same,binding signal,NKX2-4 [3],"9.76 upbm affinity estimate (log intensity, higher = more binding, comparable within an allelic series)"
same,binding signal,NKX2-4 [4],"9.88 upbm affinity estimate (log intensity, higher = more binding, comparable within an allelic series)"
GAGTACTC,binding signal,NKX2-4 [1],"12.4 upbm affinity estimate (log intensity, higher = more binding, comparable within an allelic series)"
same,binding signal,NKX2-4 [2],"12.8 upbm affinity estimate (log intensity, higher = more binding, comparable within an allelic series)"
same,binding signal,NKX2-4 [3],"12.3 upbm affinity estimate (log intensity, higher = more binding, comparable within an allelic series)"
same,binding signal,NKX2-4 [4],"12.9 upbm affinity estimate (log intensity, higher = more binding, comparable within an allelic series)"
GCTTGGCC,binding signal,VENTX [9],"7.86 upbm affinity estimate (log intensity, higher = more binding, comparable within an allelic series)"
same,binding signal,SIX6 [10],"8.94 upbm affinity estimate (log intensity, higher = more binding, comparable within an allelic series)"
same,binding signal,HOXC9 [11],"9.68 upbm affinity estimate (log intensity, higher = more binding, comparable within an allelic series)"
same,binding signal,VENTX [12],"7.97 upbm affinity estimate (log intensity, higher = more binding, comparable within an allelic series)"
same,binding signal,SIX6 [13],"8.84 upbm affinity estimate (log intensity, higher = more binding, comparable within an allelic series)"
same,binding signal,HOXC10 [14],"10.1 upbm affinity estimate (log intensity, higher = more binding, comparable within an allelic series)"
same,binding signal,SIX6 [15],"8.96 upbm affinity estimate (log intensity, higher = more binding, comparable within an allelic series)"
same,binding signal,SIX6 [16],"8.86 upbm affinity estimate (log intensity, higher = more binding, comparable within an allelic series)"
same,binding signal,VENTX [17],"7.9 upbm affinity estimate (log intensity, higher = more binding, comparable within an allelic series)"
same,binding signal,SIX6 [18],"8.89 upbm affinity estimate (log intensity, higher = more binding, comparable within an allelic series)"
same,binding signal,SIX6 [19],"8.89 upbm affinity estimate (log intensity, higher = more binding, comparable within an allelic series)"
same,binding signal,SIX6 [20],"8.86 upbm affinity estimate (log intensity, higher = more binding, comparable within an allelic series)"
same,binding signal,SIX6 [21],"8.99 upbm affinity estimate (log intensity, higher = more binding, comparable within an allelic series)"
same,binding signal,SIX6 [22],"9.01 upbm affinity estimate (log intensity, higher = more binding, comparable within an allelic series)"
same,binding signal,HOXC9 [23],"9.78 upbm affinity estimate (log intensity, higher = more binding, comparable within an allelic series)"
same,binding signal,SIX6 [24],"8.94 upbm affinity estimate (log intensity, higher = more binding, comparable within an allelic series)"
same,binding signal,HOXC9 [25],"9.65 upbm affinity estimate (log intensity, higher = more binding, comparable within an allelic series)"
same,binding signal,HOXC10 [26],"10 upbm affinity estimate (log intensity, higher = more binding, comparable within an allelic series)"
same,binding signal,SIX6 [27],"8.95 upbm affinity estimate (log intensity, higher = more binding, comparable within an allelic series)"
same,binding signal,PROP1 [28],"6.59 upbm affinity estimate (log intensity, higher = more binding, comparable within an allelic series)"
same,binding signal,SIX6 [29],"8.89 upbm affinity estimate (log intensity, higher = more binding, comparable within an allelic series)"
same,binding signal,PROP1 [30],"6.63 upbm affinity estimate (log intensity, higher = more binding, comparable within an allelic series)"
same,binding signal,SIX6 [31],"8.91 upbm affinity estimate (log intensity, higher = more binding, comparable within an allelic series)"
same,binding signal,HOXC9 [32],"9.69 upbm affinity estimate (log intensity, higher = more binding, comparable within an allelic series)"
same,binding signal,PROP1 [33],"6.65 upbm affinity estimate (log intensity, higher = more binding, comparable within an allelic series)"
